Results published in the supplement of paper PMC6555819.

Columns and labels:
Assay in all cases: PBM binding z-score (relative to random genomic background probes); higher = stronger binding; sequences stand for … in GC…GCGATTGACAGCGTAGAATGAAGG
[1] = system: FXR:RXRa (NR concentration 270 nM, RXRa partner concentration 90 nM)
Summary of the method: (§1)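 Random background probes are the reference for binding z-scores. These scores derive from regression-normalized fluorescence on custom Agilent 4×180K protein-binding microarrays incubated 1 h with ligand-free nuclear receptor dimers. Binding was detected with antibodies against each partner (one per run).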

[2] = system: LXRa:RXRa (NR concentration 270 nM, RXRa partner concentration 90 nM)
Summary of the method: as §1

[3] = system: LXRa homodimer (NR concentration 270 nM)
Summary of the method: as §1

[4] = system: LXRb:RXRa (NR concentration 270 nM, RXRa partner concentration 90 nM)
Summary of the method: as §1

[5] = system: LXRb homodimer (NR concentration 270 nM)
Summary of the method: as §1

[6] = system: PPARa:RXRa (NR concentration 270 nM, RXRa partner concentration 90 nM)
Summary of the method: as §1

[7] = system: PPARg:RXRa (NR concentration 180 nM, RXRa partner concentration 90 nM)
Summary of the method: as §1

[8] = system: PPARg:RXRa 270nM:90nM, anti-RXR (NR concentration 270 nM, RXRa partner concentration 90 nM)
Summary of the method: as §1

[9] = system: PPARg:RXRa 30nM:10nM, anti-RXR (NR concentration 30 nM, RXRa partner concentration 10 nM)
Summary of the method: as §1

[10] = system: PPARg:RXRa 90nM:30nM, anti-RXR (NR concentration 90 nM, RXRa partner concentration 30 nM)
Summary of the method: as §1

Sequence | PBM binding z-score [1] | PBM binding z-score [2] | PBM binding z-score [3] | PBM binding z-score [4] | PBM binding z-score [5] | PBM binding z-score [6] | PBM binding z-score [7] | PBM binding z-score [8] | PBM binding z-score [9] | PBM binding z-score [10]
CCTTACGGGTCACTCCAGGTTATCGCATCGGAGT | 4.86 | 7.44 | 2.05 | 5.17 | 0.292 | 4.26 | 3.02 | 3.76 | 0.874 | 2.38
CCTTACGGGTCAAGGTTATAGTACGGGTGGTACG | 6.07 | 3.88 | 0.501 | 3.24 | 0.225 | 5.17 | 4.78 | 4.77 | 1.91 | 3.37
ATCTCTAGGTACCCAAGTTCAGTGAATGCCGAAC | 0.332 | 1.7 | 3 | 0.887 | 1.08 | 0.625 | 0.408 | 0.456 | 0.321 | 0.493
CGAACTAGGTCAGAACAGGACAGTGAGGGATGAT | 1.59 | 0.807 | -0.0765 | 0.315 | -0.376 | 2.96 | 5.04 | 4.45 | 1.74 | 3.43
ACTAGCTGGTCAGCTGAGGTCACACACAATTCGG | 3.62 | 3.57 | 2.15 | 3.21 | -0.0797 | 3.58 | 1.76 | 2.01 | 0.341 | 0.958
CGTCAAAGTTCAACTAACGTAACGTAAAGCACGC | 6.21 | 5.98 | 3.62 | 4.08 | 2.43 | 4.99 | 4.65 | 5.21 | 2.17 | 4.04
ACAGACAGGGGATGAAGGTAACTCAGGCTATCAT | 0.0429 | -0.217 | -0.0262 | 0.454 | 0.563 | 0.414 | 0.8 | -0.0093 | -0.0639 | -0.0825
CCTATTAGTTGACCGTAAGGGCAACCGAAGCTCG | 1.88 | 0.908 | 0.863 | 0.769 | 0.64 | 0.834 | 0.00382 | 0.48 | -0.271 | -0.155
TCATATAGGTAATACAGGTGAAAATCGGCATCTA | 1.35 | 1.37 | 0.422 | 1.27 | 0.421 | 2 | 1.78 | 2.58 | 4.1 | 3.43
CGTCCAAGGTCAATGGTAGGTCAGTGAAAGCATT | 6.69 | 5.38 | 2.66 | 4.27 | 0.432 | 5.14 | 3.76 | 4.73 | 1.28 | 3.54
TTACCAAGGTGAGCTGAGGCCGTTGATCCAACTC | 0.053 | -0.536 | -0.916 | -0.569 | -1.39 | 0.236 | -0.296 | -0.253 | -0.438 | -0.329
GCGTGTAGATCAAGGTTAAGAAAGACTAAGCTAA | 0.359 | 0.939 | -0.369 | 0.539 | -0.757 | 1.28 | 0.0821 | 0.373 | -0.0969 | 0.289
CAAACTAGGTAACCGGAAGGTCAAAGTCCGCATG | 4.07 | 3.94 | 3.88 | 3.43 | 0.672 | 4.48 | 4.83 | 4.98 | 2.22 | 4.2
CGTCCAAGGTCATAGGAGGTCAGTGACGACAGAT | 7.82 | 7.6 | 4.84 | 6.12 | 0.978 | 6.02 | 5.6 | 5.9 | 2.05 | 4.62
CAAACTAGGTCAACGGAAGGTCAAAGTCCGCATG | 6.1 | 5.99 | 5.99 | 5.09 | 1.55 | 5.74 | 9.03 | 7.24 | 5.66 | 7.49
GCTGCTAGGTCAACTGATGGTCAGCTACAGCTCG | 4.25 | 2.91 | 0.26 | 1.97 | 0.014 | 3.65 | 2.65 | 2.9 | 0.862 | 1.99
GCTACCAGGCCATTTGGGTCACTCAATGACGGGC | 0.22 | 0.0663 | -0.549 | 0.301 | -0.419 | 1.57 | 0.923 | 0.744 | -0.356 | 0.658
CAAACTAGGTCACAGCGGTCAAAGTCCGTGCGTA | 5.25 | 5.23 | 5.2 | 4.06 | 0.739 | 5.65 | 8.85 | 7.4 | 5.13 | 7.02
TGAATGATGTTAAAGATCAGGGAACGTGGCGTCG | 0.0753 | 0.0362 | -0.207 | -0.167 | 0.281 | 0.925 | 1.32 | 2.98 | 1.82 | 2.49
AGAATGAGGTTACCAAAGATCAGGGAGACGCTTG | 2.11 | 6.33 | -0.321 | 3.23 | -0.156 | 3.38 | 2.8 | 2.92 | 1.02 | 2.15
AACACAGGGTCACTAGGCCAGAGTAGGTACGAAT | 6.27 | 4.48 | 0.354 | 3.63 | 0.661 | 5.75 | 7.72 | 6.51 | 2.84 | 5.42
AGAATGAGGTTATACGTAGATCAGGGTAGAAAGT | 2.27 | 1.96 | 0.00674 | 1.65 | 0.246 | 3.21 | 2.08 | 2.36 | 0.669 | 1.22
AGTCAAAGTTCACTAGGTAACGTATGATTCAGCT | 4.96 | 4.91 | 2.85 | 3.16 | 1.09 | 4.64 | 7.19 | 6.52 | 3 | 5.54
ACTTACGGGTCAACGAGGTAATAGCACGCGTATA | 6.86 | 4.42 | 0.29 | 3.61 | 0.727 | 5.72 | 5.56 | 5.53 | 2.48 | 4.37

Sequence | PBM binding z-score [1] | PBM binding z-score [2] | PBM binding z-score [3] | PBM binding z-score [4] | PBM binding z-score [5] | PBM binding z-score [6] | PBM binding z-score [7] | PBM binding z-score [8] | PBM binding z-score [9] | PBM binding z-score [10]
CGTCCAAGGTCATCGGAGGTCAGTGAAGACAGAT | 8.01 | 7.87 | 5.77 | 6.23 | 1.29 | 5.95 | 5.99 | 5.91 | 2.4 | 4.7
GATACAGGGTCAGCTAGAGGCCAGAGAATGGAAA | 4.74 | 2.83 | -0.346 | 2.73 | -0.535 | 4.65 | 3.8 | 3.53 | 1.08 | 2.59
CCTAGCAGGCCAATCTGGGTCAATCAAGGCTTGA | 0.324 | 1.22 | -0.656 | 0.742 | -1.17 | 3.09 | 1.49 | 1.95 | -0.105 | 1
CTCGAAAGGTCGTGCACAGGTGAGTATACCAAAC | 5.53 | 4.43 | 0.217 | 4.18 | 0.385 | 5.18 | 3.43 | 4.58 | 1.66 | 3.05
TCTCGGAGGAGACGAAGGTCAGAGCTTTCCAGAG | 0.255 | 0.507 | -0.124 | 0.569 | -1.39 | 1.62 | -0.069 | 1.26 | 1.84 | 1.51
TCTCGGAGGACACGCAAGGTCAGAGCTCGACATC | 1.49 | 2.26 | 1.31 | 1.58 | -0.475 | 2.1 | 0.475 | 1.39 | 2.16 | 1.64
TCGAGTTGGTCAAAGGTCACACACTCGAAATGCG | 5.98 | 5.57 | 3.08 | 5.33 | 0.74 | 6.37 | 10.4 | 9.4 | 8.64 | 11.3
GATACACGGTCAGCTAGAGGCCAGAGTATGGAAA | -0.145 | -0.145 | -0.281 | -0.57 | -0.753 | -0.296 | 0.351 | -0.323 | -0.383 | -0.205
CAAACTAGGTCACCGGAAGGTCAAAGTACGCATG | 6.81 | 6.23 | 5.23 | 5.83 | 1.75 | 6.36 | 9.91 | 8.16 | 6.57 | 7.9
CGTCCAAGGTCATCAGGTCAGTGAAAGCGACGTG | 7.31 | 5.49 | 1.85 | 4.14 | 0.684 | 5.83 | 6.35 | 6.07 | 2.32 | 4.84
ACTAGCAGGCCAAGTTTGGGTCCCTCAAACAAAG | -0.607 | -0.657 | -0.583 | -0.842 | -0.875 | -0.286 | -0.709 | -0.928 | -1.06 | -1.05
CCGACTGGGGCAAGTTTACCATAACGCACAGCCA | -0.129 | 0.0135 | 0.16 | 0.0377 | -0.603 | 0.536 | 0.987 | 0.774 | -0.288 | 0.451
TTACCTAGGTGAAAGGTCGTTGATGCACGCCTTG | 3.04 | 2.96 | 0.393 | 2.74 | -0.415 | 5.66 | 10.4 | 9.22 | 9.2 | 10.2
CTCGAAAGGCCGTGCTCAGGTGAGTATACCAAAC | -0.251 | -0.522 | -0.406 | -0.298 | -0.835 | -0.342 | -0.381 | -0.723 | -0.648 | -0.958
AGAACAAGGGCACGCTGAGTTGATAGCAGAGTAG | 0.401 | 0.296 | -0.369 | -0.0707 | -0.878 | 1.38 | 1.28 | 0.671 | 0.364 | 0.255
ATCGAAAGGTCGTGAGGTGAGCATACAGAAAGGC | 4.88 | 3.62 | -0.0763 | 2.89 | 0.368 | 4.84 | 3.58 | 4.56 | 1.29 | 2.96
ACTCGCAGGACAAAGGTCAGAGCTACGCCAGTGA | 3.77 | 4.15 | 1.13 | 3.23 | 0.178 | 4.75 | 7.12 | 6.87 | 5.49 | 6.99
GGAACGAGGGCAACGTTGATAGCATCTGTCGACG | 0.32 | 0.21 | -0.371 | 0.0442 | -0.855 | 1.59 | 1.9 | 1.95 | 0.134 | 1.2
ATACCAAGGTGATCGTGAGGTCGTTGATACTAAC | 1.86 | 1.35 | 0.615 | 1.5 | 0.284 | 1.67 | 0.613 | 0.439 | 0.0505 | 0.47
ATCTCTAGGTAAAGTTCAGTGAAAGATCGATAGA | 1.38 | 2.08 | 1.69 | 1.3 | 0.964 | 2.35 | 3.26 | 4.38 | 2.33 | 3.93
TCGAGTAGGTTAGGGGCATTAAGAATGGCGTCGA | 0.466 | 0.479 | -0.184 | 0.739 | -0.27 | 1.34 | 1.07 | 2.13 | 1.32 | 1.98
CCTCGGAGGACAGAAGGTCCGAGCTGTCCGCTTT | -0.475 | -0.736 | -0.887 | -1.15 | -0.992 | -1.11 | -0.956 | -1.22 | -1.48 | -1.44
CCTAGTTAGTCAGGAGGTCACACACCGGATATGA | 3.41 | 3.69 | 2.46 | 3.68 | 1.17 | 4.29 | 2.42 | 3.19 | 1.24 | 2.16
CCGACTGGGGCAGAAAGGTTACCAGACCATCCGG | 0.0987 | 0.481 | -0.312 | 0.525 | -1.23 | 2.1 | 1.47 | 2.61 | 0.619 | 2.04
